Records with an inconclusive call do not appear. A call without a number means that no potency is given here. Activity calls are given as the source filed them. Unless noted, calls follow the shape of the dose curve; as a rule, active = well fitted curve in the direction sought with a large enough effect; inconclusive = small, poorly fitted or top-dose-only effect, or another doubt; inactive = no such curve, though single readings can be large; an effect the other way counts as inactive or inconclusive.
Experiments:
[1] = biological target: Luciferin 4-monooxygenase (Photinus pyralis) (UniProt P08659); test: Biochemical firefly luciferase enzyme assay for NPC (AID 624030);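 also: purified P. pyralis luciferase at 10 nM with luciferin and ATP substrate; nearly all actives have a fitted effect of over 70% in size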
Sequence of Luciferin 4-monooxygenase (Photinus pyralis) (P08659 whole entry, looked up): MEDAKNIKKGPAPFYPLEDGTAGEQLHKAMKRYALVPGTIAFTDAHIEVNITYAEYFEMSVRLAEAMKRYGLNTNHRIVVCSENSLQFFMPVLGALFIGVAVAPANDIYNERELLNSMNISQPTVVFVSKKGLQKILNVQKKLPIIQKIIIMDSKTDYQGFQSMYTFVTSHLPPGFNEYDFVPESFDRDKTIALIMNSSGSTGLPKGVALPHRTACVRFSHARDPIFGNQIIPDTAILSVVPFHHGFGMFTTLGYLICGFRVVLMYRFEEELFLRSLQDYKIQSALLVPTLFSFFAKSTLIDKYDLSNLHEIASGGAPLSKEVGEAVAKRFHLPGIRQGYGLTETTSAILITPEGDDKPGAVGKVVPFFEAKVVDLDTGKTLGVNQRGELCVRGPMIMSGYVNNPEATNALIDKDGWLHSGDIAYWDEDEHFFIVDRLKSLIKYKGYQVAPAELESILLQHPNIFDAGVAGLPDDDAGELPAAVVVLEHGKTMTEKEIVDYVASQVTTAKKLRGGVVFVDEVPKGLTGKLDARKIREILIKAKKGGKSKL
Method in brief: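 Counter-screen for direct inhibition of the luciferase enzyme by approved-drug library compounds, run at 10 nM enzyme in 50 mM Tris acetate (final). Luminescence was read within 5 min of enzyme-buffer addition and normalized to PTC124 versus DMSO (0%).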

[2] = qHTS Assay for Identifying Gametocytocidal Compounds (AID 743244);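 also: actives lower the fluorescent signal which means gametocytes are killed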; conditions: P. falciparum 3D7 stage III-V gametocytes, alamarBlue, 72 h; max response: stronger effect = lower value
Method in brief: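 P. falciparum 3D7 stage III–V gametocytes (20,000 cells/well) were exposed to compounds for 72 h at 37 °C, 5% CO2. AlamarBlue was then added for 24 h; decreased resorufin fluorescence (Ex 525/Em 598 nm) indicated loss of viability.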

KB-3-1 = test: Cytotoxic Profiling of Annotated Libraries Using Quantitative High-Throughput Screening (AID 1296008); conditions: Five cell lines viability, CellTiter-Glo ATP luminescence, 48-72 h; max response: stronger effect = lower value; also: nearly all actives have a fitted effect of over 60% in size
Method in brief: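 Compounds were pin-transferred onto cells and incubated 48 or 72 hr at 37 degree Celsius, 95% humidity. CellTiter-Glo was added, plates sat 10 min at room temperature, then ATP-coupled luminescence was imaged as the viability read-out.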

[3] = Drug repurposing screens with cells derived from glioblastoma tumor samples (AID 1345199); conditions: GBM patient neurospheres viability, ATP luminescence, 48 h; Potency: tumour line A; series mostly up to 45.9 µM; also: nearly all actives have a fitted effect of over 40% in size
Method in brief: (§1)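 Primary testing used CD133+ neurospheres from four GBM patients, seven concentrations, 48 h exposure and ATP-based viability; confirmation added three slower-growing patient lines.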

astro = test: as above; conditions: viability, ATP luminescence, 48 h; series mostly up to 45.9 µM
Method in brief: as §1

[4] = biological target: Cytochrome P450 1A2 (Homo sapiens) (UniProt P05177); test: p450-cyp1a2 (AID 410; calls by dose curve)
Sequence of Cytochrome P450 1A2 (Homo sapiens) (P05177 whole entry, looked up): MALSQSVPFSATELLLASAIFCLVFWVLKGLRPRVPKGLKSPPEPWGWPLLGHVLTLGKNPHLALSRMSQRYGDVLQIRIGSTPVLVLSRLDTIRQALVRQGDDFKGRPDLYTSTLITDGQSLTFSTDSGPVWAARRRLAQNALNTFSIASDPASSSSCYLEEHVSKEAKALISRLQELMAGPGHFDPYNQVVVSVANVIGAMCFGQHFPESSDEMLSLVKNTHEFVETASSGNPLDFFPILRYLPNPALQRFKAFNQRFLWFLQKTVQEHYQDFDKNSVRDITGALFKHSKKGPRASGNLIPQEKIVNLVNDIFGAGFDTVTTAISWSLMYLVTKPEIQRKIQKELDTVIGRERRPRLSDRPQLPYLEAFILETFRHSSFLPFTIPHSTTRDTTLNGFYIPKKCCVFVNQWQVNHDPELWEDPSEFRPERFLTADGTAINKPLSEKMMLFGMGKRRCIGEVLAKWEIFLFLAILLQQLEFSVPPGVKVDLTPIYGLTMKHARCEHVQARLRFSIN
Method in brief: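 O-Demethylation of luciferin 6' methyl ether by human CYP1A2 is monitored as luciferase luminescence. Substrate sits at Km (100uM); enzyme is 20nM. Values are scaled to 57 uM furafylline as maximal inhibition.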

[5] = biological target: Mitogen-activated protein kinase 10 (Mus musculus) (UniProt Q61831); test: JNK3 AlphaScreen Assay (AID 530; active = well fitted curve in either direction with a large enough effect, not every such curve was filed as active;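 also: kinase came from lysate of stimulated human HepG2 cells; signal reports phosphorylation of biotinylated GST-cJun 1-79 at Ser73 with 10 µM ATP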)
Method in brief: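 Phosphorylation of biotinylated GST-cJun(1-79) at Ser73 is measured by AlphaScreen proximity luminescence. Enzyme is JNK3 in HepG2 lysates activated with interleukin-1beta and tumor necrosis factor alpha; ATP is 10 uM final.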

[6] = qHTS Assay for Lipid Storage Modulators (AID 1519; calls by dose curve); conditions: Drosophila S3 cells, BODIPY lipid droplet/cell ratio, laser cytometry, cells loaded with oleic acid
Method in brief: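 Cells seeded at 5,000 per well were treated with compounds over a concentration series and loaded with oleic acid (400 uM, as added). Lipid droplet fluorescence (488 nm excitation, 500-530 nm channel) was read by laser-scanning cytometry and normalized to 20 uM Triacsin C.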

[7] = biological target: Ubiquitin carboxyl-terminal hydrolase 1 (Homo sapiens) (UniProt O94782); test: Inhibitors of USP1/UAF1: Pilot qHTS (AID 504865);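 also: rhodamine fluorescence freed from ubiquitin-rhodamine substrate followed over time; top concentration of the series differs between compounds; nearly all actives have a fitted effect of over 35% in size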
Sequence of Ubiquitin carboxyl-terminal hydrolase 1 (Homo sapiens) (O94782 whole entry, looked up): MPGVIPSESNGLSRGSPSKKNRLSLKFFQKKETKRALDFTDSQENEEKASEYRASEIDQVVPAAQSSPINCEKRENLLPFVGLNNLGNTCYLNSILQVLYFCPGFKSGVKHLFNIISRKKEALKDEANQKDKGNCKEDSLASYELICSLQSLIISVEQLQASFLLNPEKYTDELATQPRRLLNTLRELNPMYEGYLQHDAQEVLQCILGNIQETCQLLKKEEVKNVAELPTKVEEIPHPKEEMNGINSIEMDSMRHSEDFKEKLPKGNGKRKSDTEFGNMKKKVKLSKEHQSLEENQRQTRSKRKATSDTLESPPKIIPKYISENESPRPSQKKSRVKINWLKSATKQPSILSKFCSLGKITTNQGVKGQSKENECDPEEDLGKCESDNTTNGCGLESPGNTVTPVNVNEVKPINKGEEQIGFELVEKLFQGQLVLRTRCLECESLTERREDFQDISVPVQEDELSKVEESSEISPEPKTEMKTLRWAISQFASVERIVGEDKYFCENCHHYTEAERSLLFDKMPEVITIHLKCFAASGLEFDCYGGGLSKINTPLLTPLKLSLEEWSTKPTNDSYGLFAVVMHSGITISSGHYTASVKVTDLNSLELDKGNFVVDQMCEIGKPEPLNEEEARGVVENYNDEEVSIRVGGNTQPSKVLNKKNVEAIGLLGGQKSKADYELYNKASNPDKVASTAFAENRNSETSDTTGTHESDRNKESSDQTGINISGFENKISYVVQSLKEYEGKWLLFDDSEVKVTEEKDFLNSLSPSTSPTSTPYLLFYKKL
Method in brief: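 USP1/UAF1 complex (1nM) preincubated with compound 15 min at room temperature, then Ub-Rho substrate (150nM final) added. Fluorescence read kinetically at 480/540 nm, 6 reads every 60 seconds. Buffer: 50mM HEPES pH 7.8, 0.5mM EDTA, 0.1 mg/ml BSA, 1mM TCEP, 0.01% Tween-20.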

[8] = biological target: DNA dC->dU-editing enzyme APOBEC-3G (Homo sapiens) (UniProt Q9HC16); test: qHTS for inhibitors of Vif-A3G interactions: Validation (AID 588379)
Sequence of DNA dC->dU-editing enzyme APOBEC-3G (Homo sapiens) (Q9HC16 whole entry, looked up): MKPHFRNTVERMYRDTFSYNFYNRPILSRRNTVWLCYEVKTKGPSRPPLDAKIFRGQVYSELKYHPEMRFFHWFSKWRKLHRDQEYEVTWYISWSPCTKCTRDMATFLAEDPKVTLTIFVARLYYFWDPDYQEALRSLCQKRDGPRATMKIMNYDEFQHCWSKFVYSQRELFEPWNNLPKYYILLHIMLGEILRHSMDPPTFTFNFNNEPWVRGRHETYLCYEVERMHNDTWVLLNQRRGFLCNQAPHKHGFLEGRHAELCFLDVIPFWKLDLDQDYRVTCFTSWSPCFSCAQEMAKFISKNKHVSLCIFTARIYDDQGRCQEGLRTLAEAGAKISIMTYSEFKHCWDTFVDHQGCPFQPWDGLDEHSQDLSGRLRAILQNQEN
Method in brief: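 Yellow fluorescence (Ex 488, Em 500-530) of Vif-coexpressing HeLa A3G-eYFP cells, scanned by Acumen cytometer, reports blocked A3G degradation. Cells plated at 700/well overnight at 37 deg C before compound addition, then a further overnight compound incubation at 37 deg C.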

[9] = qHTS for Inhibitors of the Functional Ribonucleoprotein Complex (vRNP) of Lassa (LASV) Arenavirus: LASV Primary Screen - GLuc reporter signal (AID 1347082; calls by dose curve; tested in HEK293 reporter line; also: nearly all actives have a fitted effect of over 60% in size)
[10] = qHTS for Inhibitors of the Functional Ribonucleoprotein Complex (vRNP) of Lassa (LASV) Arenavirus: Viability assay - alamar blue signal for LASV Primary Screen (AID 1347083; calls by dose curve; tested in HEK293 reporter line; also: nearly all actives have a fitted effect of over 80% in size)
[11] = qHTS for Inhibitors of the Functional Ribonucleoprotein Complex (vRNP) of Lymphocytic Choriomeningitis Arenaviruses (LCMV): Viability assay - alamar blue signal for LCMV Primary Screen (AID 1347085; calls by dose curve; tested in HEK293 reporter line; also: nearly all actives have a fitted effect of over 80% in size)
[12] = biological target: Nucleoprotein (Lymphocytic choriomeningitis virus (strain Armstrong)) (UniProt P09992); test: qHTS for Inhibitors of the Functional Ribonucleoprotein Complex (vRNP) of Lymphocytic Choriomeningitis Arenaviruses (LCMV): LCMV Primary Screen - GLuc reporter signal (AID 1347086; calls by dose curve; also: nearly all actives have a fitted effect of over 70% in size)
Sequence of Nucleoprotein (Lymphocytic choriomeningitis virus (strain Armstrong)) (P09992 whole entry, looked up): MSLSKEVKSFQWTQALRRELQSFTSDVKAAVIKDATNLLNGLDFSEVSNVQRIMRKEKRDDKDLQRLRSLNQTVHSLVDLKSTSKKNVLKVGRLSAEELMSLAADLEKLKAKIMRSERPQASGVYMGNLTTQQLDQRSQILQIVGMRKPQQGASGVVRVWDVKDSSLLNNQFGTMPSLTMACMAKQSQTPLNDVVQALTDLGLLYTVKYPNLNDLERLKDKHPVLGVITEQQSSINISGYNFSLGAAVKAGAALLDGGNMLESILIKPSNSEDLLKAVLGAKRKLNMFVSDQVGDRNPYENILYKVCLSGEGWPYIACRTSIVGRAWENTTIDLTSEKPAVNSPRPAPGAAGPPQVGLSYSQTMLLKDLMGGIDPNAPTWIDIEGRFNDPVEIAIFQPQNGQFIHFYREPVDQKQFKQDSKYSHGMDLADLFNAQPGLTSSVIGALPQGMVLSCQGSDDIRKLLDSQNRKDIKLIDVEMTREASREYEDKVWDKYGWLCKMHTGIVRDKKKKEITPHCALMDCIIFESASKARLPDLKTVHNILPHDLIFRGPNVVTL

[13] = test system: Zika virus NS2B-NS3 protease; test: Primary screen GU AMC qHTS for Zika virus inhibitors (AID 1347154); also: nearly all actives have a fitted effect of over 70% in size
Method in brief: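 Unlinked Zika NS2B hydrophilic domain/NS3 protease domain noncovalent complex (25 nM final) in 10 mM Tris-HCl pH 8.0, 0.01% Tween 20, with AMC peptide substrate. Fluorescence (ex 340, em 450 nm) change over 15 min, room temperature; percent inhibition fitted to 4-parameter Hill equation.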

[14] = Primary qHTS for small molecule stabilizers of the endoplasmic reticulum resident proteome: Secreted ER Calcium Modulated Protein (SERCaMP) assay (AID 1508630)
Method in brief: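 The SH-SY5Y reporter protocol was run at 3 concentrations up to 38.3 uM (primary) or 11 concentrations (follow-up): 16 h compound, 100 nM thapsigargin for 4 h, then extracellular luciferase luminescence.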

With `C1CN(P2(N3CC3)=NP(N3CC3)(N3CC3)=NP(N3CC3)(N3CC3)=N2)CCO1` (configuration not stated) the Potency [1] was “inactive”, the max response [2] was -9.28% (inactive) and the max response (KB-3-1) was 42.2% (inactive). For the same compound, the Potency [3] was “inactive” and the Potency (astro) was “inactive”.

With `Clc1ccc([C@@H]2C[C@H]3CC[C@@H]2N3)cn1` the Potency [4] was “inactive”, the outcome [5] was “inactive” and the activity change, negative = inhibition ([6]; at 57.5 µM (top of the series)) was -3.65% (inactive). The max response ([6]; measured here: cell count channel max response) was 0.171%, the max response ([6]; measured here: lipid channel max response) was -1.79% and the Potency [7] was “inactive”. The Potency [8] was “inactive”, the max response [2] was 7.9% (inactive) and the Potency [9] was “inactive”. For the same compound, the Potency [10] was “inactive”, the Potency [11] was “inactive” and the Potency [12] was “inactive”. The Potency [13] was “inactive”, the Potency [14] was “inactive” and the max response (KB-3-1) was -6.98% (inactive). The Potency [3] was “inactive” and the Potency (astro) was “inactive”.
